# Results published in PubChem BioAssay (Tox21).
# Several values for one entry are separate records, joined by “and”; a condition that tells them apart may be missing. Equal values may be shown once. Results filed as inconclusive are left out. A call without a number means that no potency is given here. Where a structure was tested more than once in an assay, its records may differ in their call. Activity calls are given as the source filed them. Unless noted, the call rests on the fitted dose curve; in most records, active means well fitted curve in the direction sought with a large enough effect in the repeat runs; inconclusive means weak or mixed curves; inactive means no such curve, though single readings can be large; an effect the other way counts as inactive or inconclusive.
# How the values were obtained:
# [1] = qHTS assay to identify small molecule agonists of the estrogen receptor alpha (ER-alpha) signaling pathway in the presence of an antagonist - cell viability counter screen (AID 1259386);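 further: cells exposed to compounds for 22 h at 37 °C before the viability read; nearly all actives have a fitted effect of over 30% in size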; further: potency means the concentration at half of the fitted maximal effect; on activity change, negative = cytotoxicity: series mostly up to about 92 µM
# In short: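 Viability counter screen using VM7Luc4E2 (full-length ER-alpha, four ERE-luciferase). The cells were treated with compounds alongside ICI-182,780 10.0nM for 22hr, and live-cell protease fluorescence was quantified with CellTiter-Fluor.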
# [2] = target: Progesterone receptor (Homo sapiens) (UniProt P06401); experiment: qHTS assay to identify small molecule agonists of the progesterone receptor (PR) signaling pathway (AID 1346784; calls by dose curve; further: nearly all actives have a fitted effect of over 30% in size)
# Progesterone receptor (Homo sapiens), sequence (P06401 whole entry, looked up): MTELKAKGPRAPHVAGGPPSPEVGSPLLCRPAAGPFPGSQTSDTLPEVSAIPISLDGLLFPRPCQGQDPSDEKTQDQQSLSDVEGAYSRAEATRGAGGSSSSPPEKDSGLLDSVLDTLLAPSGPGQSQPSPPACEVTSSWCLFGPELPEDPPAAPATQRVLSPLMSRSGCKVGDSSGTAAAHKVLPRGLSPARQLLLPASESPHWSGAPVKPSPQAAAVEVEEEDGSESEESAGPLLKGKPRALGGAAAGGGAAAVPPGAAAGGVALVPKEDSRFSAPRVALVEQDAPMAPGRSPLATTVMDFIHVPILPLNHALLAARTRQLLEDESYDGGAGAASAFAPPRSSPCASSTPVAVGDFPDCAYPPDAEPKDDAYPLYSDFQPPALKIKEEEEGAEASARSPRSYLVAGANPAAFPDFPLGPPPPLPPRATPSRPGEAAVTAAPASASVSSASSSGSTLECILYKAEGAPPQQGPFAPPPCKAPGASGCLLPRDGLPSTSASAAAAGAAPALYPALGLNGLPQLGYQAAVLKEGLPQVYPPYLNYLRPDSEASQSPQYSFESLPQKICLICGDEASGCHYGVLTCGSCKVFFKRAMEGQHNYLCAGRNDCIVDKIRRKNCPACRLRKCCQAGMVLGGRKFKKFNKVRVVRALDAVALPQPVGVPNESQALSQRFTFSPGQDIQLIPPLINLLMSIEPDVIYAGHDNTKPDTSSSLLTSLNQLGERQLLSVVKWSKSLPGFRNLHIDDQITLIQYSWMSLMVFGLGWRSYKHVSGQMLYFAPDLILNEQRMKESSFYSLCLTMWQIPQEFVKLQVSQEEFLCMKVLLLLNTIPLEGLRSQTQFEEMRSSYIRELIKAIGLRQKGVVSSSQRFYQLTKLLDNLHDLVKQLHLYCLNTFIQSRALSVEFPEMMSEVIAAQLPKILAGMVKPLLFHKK
# In short: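 Fluorescence from LiveBLAzer B/G FRET substrate cleavage (2 hr, RT) reported PR activation in PR-UAS-bla HEK 293T cells treated 16 hr at 37C/5% CO2 with compounds; medium contained 2% charcoal-stripped FBS.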
# [3] = target: Progesterone receptor (Homo sapiens) (UniProt P06401); experiment: qHTS assay to identify small molecule antagonists of the progesterone receptor (PR) signaling pathway (AID 1346795; active means well fitted inhibition curve with a large enough effect in the signal ratio in the repeat runs, not every such curve was filed as active; the % refers to the signal ratio; further: potency means the concentration at half of the fitted maximal effect)
# In short: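 Fluorescence intensity measured 2 hr after adding beta-lactamase FRET substrate to PR-UAS-bla HEK293T cells that had been co-treated 16 hr with compound and 1 nM R5020 (final concentration) in 2% charcoal-stripped FBS.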
# [4] = qHTS assay to identify small molecule antagonists of the progesterone receptor (PR) signaling pathway - cell viability counter screen (AID 1346798); further: nearly all actives have a fitted effect of over 50% in size; further: potency means the concentration at half of the fitted maximal effect; on activity change, negative = cytotoxicity: series mostly up to about 92 µM
# In short: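 CellTiter-Glo luminescence; PR-UAS-bla HEK293T, 3,000 cells/well; compound + R5020, 16 hr, 37C/5% CO2; 30 min RT before read.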
# [5] = qHTS assay to identify small molecule agonists of the progesterone receptor (PR) signaling pathway - cell viability counter screen (AID 1346799; calls by dose curve; further: nearly all actives have a fitted effect of over 45% in size; further: potency means the concentration at half of the fitted maximal effect)
# In short: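 In parallel with the beta-lactamase readout, cytotoxicity toward PR-UAS-bla HEK293T cells was measured by CellTiter-Glo luminescence following 16 hr compound incubation in 2% charcoal-stripped FBS medium.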
# [6] = qHTS assay to identify small molecule antagonists of the TGF-beta/Smad signaling pathway - cell viability counter screen (AID 1346824); further: nearly all actives have a fitted effect of over 50% in size
# In short: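 SBE-bla HEK 293T cells were plated overnight at 37 C, then given compounds in DMSO plus TGF-beta1 (added as 0.25 ng/mL solution) for 5 hr. After the bla read, CellTiter-Glo was added to the same wells and luminescence read after 30 min at room temperature.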
# [7] = qHTS assay to identify small molecule agonists of the TGF-beta/Smad signaling pathway - cell viability counter screen (AID 1346829); further: nearly all actives have a fitted effect of over 45% in size; further: potency means the concentration at half of the fitted maximal effect; on activity change, negative = cytotoxicity: top concentration of the series differs between compounds
# In short: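 SBE-bla HEK 293T cells plated overnight, compound exposure 5 hr at 37 C. Viability read in the same wells by CellTiter-Glo luminescence after 30 min at room temperature, following the beta-lactamase read.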
# [8] = qHTS assay to identify small molecule agonists of the TGF-beta/Smad signaling pathway (AID 1346859; active means well fitted activation curve with a large enough effect in the signal ratio in the repeat runs, not every such curve was filed as active; the % refers to the signal ratio; further: series mostly up to about 77 µM)
# In short: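 After overnight seeding, SBE-bla HEK 293T cells are dosed with compounds in DMSO and kept 5 hr at 37 C, 5% CO2. LiveBLAzer-type FRET substrate is then applied for 2 hr at room temperature.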
# [9] = target: Thyrotropin-releasing hormone receptor (Homo sapiens) (UniProt P34981); experiment: qHTS assay to identify small molecule antagonists of the thyrotropin-releasing hormone receptor (TRHR) signaling pathway (AID 1346877; active means well fitted inhibition curve with a large enough effect in the repeat runs, not every such curve was filed as active; further: potency means the concentration at half of the fitted maximal effect)
# Thyrotropin-releasing hormone receptor (Homo sapiens), sequence (P34981 whole entry, looked up): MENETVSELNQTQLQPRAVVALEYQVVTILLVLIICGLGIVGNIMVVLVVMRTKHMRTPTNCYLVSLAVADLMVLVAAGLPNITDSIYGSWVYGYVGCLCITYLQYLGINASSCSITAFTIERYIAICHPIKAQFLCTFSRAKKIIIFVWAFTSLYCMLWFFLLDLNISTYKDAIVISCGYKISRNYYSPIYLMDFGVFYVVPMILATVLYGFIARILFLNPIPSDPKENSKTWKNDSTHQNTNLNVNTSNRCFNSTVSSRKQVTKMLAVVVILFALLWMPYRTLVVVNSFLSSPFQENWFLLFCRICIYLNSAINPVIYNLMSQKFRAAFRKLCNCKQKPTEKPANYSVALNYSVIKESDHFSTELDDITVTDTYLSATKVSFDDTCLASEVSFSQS
# In short: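 Following an 18 h incubation at 37 °C and a 2 h calcium dye load, TRHR-HEK293 cells were exposed to compound (5 min, room temperature) and challenged with TRH, 1 nM final.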
# [10] = target: Thyrotropin-releasing hormone receptor (Homo sapiens) (UniProt P34981); experiment: qHTS assay to identify small molecule agonists of the thyrotropin-releasing hormone receptor (TRHR) signaling pathway (AID 1346891; calls by dose curve;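 further: HEK293 cells expressing TRHR with calcium dye readout; series mostly up to about 58 µM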)
# In short: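 Compounds were tested as agonists at 15 concentrations, in triplicate, on TRHR-Hek293 cells; calcium-sensitive dye fluorescence was recorded for 3 min following addition.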
SMILES,Potency [1],Potency [2],Potency [3],Potency [4],Potency [5],Potency [6],Potency [7],Potency [8],Potency [9],Potency [10],"activity change, negative = cytotoxicity [1]",activation [2],"activity change, negative = inhibition [3]","activity change, negative = cytotoxicity [4]","viability change, negative = cytotoxic [6]","activity change, negative = cytotoxicity [7]",activation [8]
COc1cc(-c2ccc(N=C=O)c(OC)c2)ccc1N=C=O,inactive,inactive,inactive,inactive,inactive,inactive,inactive,inactive,inactive,inactive,–,–,–,–,–,–,–
C/C=C(\C)C(=O)OCc1ccccc1,inactive,inactive,inactive,inactive,inactive,inactive,inactive,inactive,–,–,–,–,–,–,–,–,–
CCCCCCCCCCCCCCCC[N+](C)(C)CCN(Cc1ccc(OC)cc1)c1ncccn1,inactive,inactive,inactive,29.8 µM (active),21.1 µM (active),–,–,inactive,inactive,inactive,–,–,–,–,–,–,–
CCCC(C)c1ccccc1O (stereo not drawn),inactive,inactive,inactive,inactive,inactive,inactive,inactive,inactive,inactive,inactive,–,–,–,–,–,–,–
CC(C)(C)C(=O)OCOC(=O)[C@@H]1N2C(=O)[C@@H](NC(=O)[C@H](N)c3ccccc3)[C@H]2SC1(C)C,inactive,inactive,inactive,inactive,inactive,inactive,inactive,inactive,inactive,inactive,–,–,–,–,–,–,–
C[C@H]1[C@H]2CC[C@H]3[C@@H]4CC=C5C[C@@H](N(C)C)CC[C@]5(C)[C@H]4CC[C@]23CN1C,inactive,inactive,inactive,inactive,inactive,inactive,–,inactive,inactive,inactive,–,–,–,–,–,–,–
Cc1ccc(O)c(C(C)(C)C)c1,inactive,inactive,inactive,inactive,inactive,inactive,–,inactive,–,–,–,–,–,–,–,–,–
NC(=O)NS(=O)(=O)c1ccc(N)cc1,inactive,inactive,inactive,inactive,inactive,inactive,inactive,inactive,inactive,inactive,–,–,–,–,–,–,–
COC(=O)c1cc(Cl)ccc1OC,inactive,inactive,inactive,inactive,–,inactive,inactive,inactive,inactive,inactive,–,–,–,–,–,–,–
COc1cccc(N)c1,inactive,inactive,inactive,inactive,inactive,inactive,inactive,inactive,inactive,inactive,–,–,–,–,–,–,–
CCCCCCCC(=O)[O-].CCCCCCCC(=O)[O-].[Zn+2],inactive,inactive,inactive,inactive,inactive,inactive,inactive,inactive,–,–,–,–,–,–,–,–,–
CSc1ccc(C(=O)c2[nH]c(=O)[nH]c2C)cc1,inactive,inactive,inactive,inactive,–,inactive,inactive,inactive,–,–,–,–,–,–,–,–,–
CSc1cnc(C)cn1,inactive,inactive,inactive,inactive,inactive,inactive,inactive,inactive,inactive,inactive,–,–,–,–,–,–,–
CCC(C)(C)C1CCCCC1OC(C)=O (stereo not drawn),inactive,inactive,inactive,inactive,–,inactive,inactive,inactive,inactive,inactive,–,–,–,–,–,–,–
O=C(O)c1c(Cl)cccc1Cl,inactive,inactive,inactive,inactive,inactive,inactive,inactive,inactive,–,–,–,–,–,–,–,–,–
CCCCCCCCOc1ccccc1C(=O)Nc1ccc(C(=O)OCC[N+](C)(CC)CC)cc1,inactive,inactive,inactive,29.8 µM (active),–,inactive,inactive,inactive,inactive,inactive,–,–,–,–,–,–,–
CCCCCCCCCCCCCCCS(=O)(=O)Oc1ccccc1,inactive,inactive,inactive,inactive,inactive,inactive,inactive,inactive,inactive,inactive,–,–,–,–,–,–,–
Oc1ccc(N=Nc2ccccc2)cc1,27.7 µM (active),inactive,19.6 µM (active),inactive,inactive,inactive,inactive,inactive,inactive,inactive,–,–,–,–,–,–,–
O=C1C=CC(=O)N1c1ccc(Cc2ccc(N3C(=O)C=CC3=O)cc2)cc1,inactive,inactive,inactive,inactive,inactive,inactive,61.6 µM (active),inactive,–,inactive,–,–,–,–,–,–,–
NC(=NCCCCCCN=C(N)/N=C(\N)Nc1ccc(Cl)cc1)/N=C(\N)Nc1ccc(Cl)cc1,inactive,inactive,inactive and 55.5 µM (active),inactive,inactive,–,35.3 µM (active) and 48.7 µM (active) and inactive,inactive,–,–,–,–,–,–,–,–,–
CCCCN(CCCC)C(=O)N(CCCC)CCCC,inactive,inactive,inactive,inactive,–,inactive,inactive,inactive,–,–,–,–,–,–,–,–,–
C1CCCC1,inactive,inactive,inactive,inactive,inactive,inactive,inactive,inactive,inactive,inactive,–,–,–,–,–,–,–

SMILES,Potency [1],Potency [2],Potency [3],Potency [4],Potency [5],Potency [6],Potency [7],Potency [8],Potency [9],Potency [10],"activity change, negative = cytotoxicity [1]",activation [2],"activity change, negative = inhibition [3]","activity change, negative = cytotoxicity [4]","viability change, negative = cytotoxic [6]","activity change, negative = cytotoxicity [7]",activation [8]
NNc1nc(-c2ccc(N)cc2)cs1,30.6 µM (active),inactive,inactive,inactive,–,inactive,inactive,inactive,–,–,–,–,–,–,–,–,–
CCCCCCCCCCC=O,inactive,inactive,inactive,inactive,inactive,inactive,–,inactive,inactive,inactive,–,–,–,–,–,–,–
CO[Si](CCCNc1ccccc1)(OC)OC,inactive,inactive,inactive,inactive,inactive,inactive,inactive,inactive,inactive,inactive,–,–,–,–,–,–,–
c1ccc(CSCc2ccccc2)cc1,inactive,inactive,inactive,inactive,inactive,inactive,inactive,inactive,inactive,inactive,–,–,–,–,–,–,–
CC(NN)c1ccccc1 (stereo not drawn),–,–,–,–,–,–,–,–,–,–,-1.38% [at 19 µM] (inactive),-0.517% [at 19 µM] (inactive),-2.01% [at 18.9 µM] (inactive),0.118% [at 18.9 µM] (inactive),2.36% [at 15.8 µM] (inactive),-16.9% [at 15.8 µM] (inactive),1.03% [at 15.8 µM] (inactive)
O=C1c2c(O)ccc(Nc3ccc(CCO)cc3)c2C(=O)c2c([N+](=O)[O-])ccc(O)c21,30.6 µM (active),inactive,inactive,inactive,inactive,inactive,inactive,inactive,inactive,inactive,–,–,–,–,–,–,–
O=C(O)c1ccc(Cl)c(Cl)c1,inactive,inactive,inactive,inactive,inactive,inactive,inactive,inactive,–,–,–,–,–,–,–,–,–
O=CC=C(c1ccccc1)c1ccccc1,inactive,inactive,27.5 µM (active),61.6 µM (active),–,inactive,inactive,inactive,inactive,inactive,–,–,–,–,–,–,–
CN(C)[C@@H]1C(=O)C(C(N)=O)=C(O)[C@@]2(O)C(=O)C3=C(O)c4c(O)ccc(Cl)c4[C@@H](O)[C@H]3C[C@@H]12,inactive,inactive,inactive,inactive,inactive,inactive,inactive,–,inactive,inactive,–,–,–,–,–,–,–
Cc1onc(-c2ccccc2Cl)c1C(=O)N[C@@H]1C(=O)N2[C@@H]1SC(C)(C)[C@@H]2C(=O)O,inactive,inactive,inactive,inactive,inactive,inactive,inactive,inactive,–,–,–,–,–,–,–,–,–
N#CSc1ccc(N)c([N+](=O)[O-])c1,48.9 µM (active),inactive,30.8 µM (active),inactive,inactive,inactive,inactive,inactive,–,–,–,–,–,–,–,–,–
COc1ccc(-c2ccc3cc(C(=O)O)ccc3c2)cc1C12CC3CC(CC(C3)C1)C2,inactive,inactive,inactive,inactive,inactive,inactive,–,inactive,inactive,inactive,–,–,–,–,–,–,–
Clc1ccc2nsnc2c1NC1=NCCN1,inactive,inactive,inactive,inactive,–,inactive,inactive,inactive,–,–,–,–,–,–,–,–,–
CC(C)(C)NC(=O)[C@@H]1C[C@@H]2CCCC[C@@H]2CN1C[C@@H](O)[C@H](Cc1ccccc1)NC(=O)[C@H](CC(N)=O)NC(=O)c1ccc2ccccc2n1,49.2 µM (active),inactive,49.2 µM (active),55.2 µM (active),39.1 µM (active),–,–,–,–,–,–,–,–,–,–,–,–
Nc1c(Cl)cc(Cl)cc1Cl,inactive,inactive,inactive,inactive,–,inactive,inactive,inactive,inactive,inactive,–,–,–,–,–,–,–
CCCCN1CCCC[C@H]1C(=O)Nc1c(C)cccc1C,inactive,inactive,inactive,–,–,inactive,inactive,inactive,inactive,inactive,–,–,–,–,–,–,–
NC(=O)CC[C@@H]1NC(=O)[C@H](Cc2ccccc2)NC(=O)[C@H](Cc2ccc(O)cc2)NC(=O)CCSSC[C@@H](C(=O)N2CCC[C@H]2C(=O)N[C@@H](CCCN=C(N)N)C(=O)NCC(N)=O)NC(=O)[C@H](CC(N)=O)NC1=O,inactive,inactive,inactive,–,inactive,inactive,–,inactive,–,–,–,–,–,–,–,–,–
O=C(c1ccc(O)cc1O)c1ccc(O)cc1O,inactive,inactive,10.9 µM (active),–,inactive,inactive,inactive,inactive,inactive,inactive,–,–,–,–,–,–,–
Cc1ccc(O)c2ncccc12,inactive,inactive,7.5 µM (active),–,–,inactive,inactive,inactive,5.23 µM (active),inactive,–,–,–,–,–,–,–
Cc1nc(-c2ccc3c(c2)CCN(CCC2CCC(NC(=O)/C=C/c4ccc(F)cc4)CC2)CC3)no1 (stereo not drawn),inactive,inactive,inactive,–,inactive,inactive,inactive,inactive,inactive,inactive,–,–,–,–,–,–,–
CCC1OCC(COc2ccc(Oc3ccccc3)cc2)O1 (stereo not drawn),inactive,inactive,54.5 µM (active),–,–,inactive,inactive,inactive,inactive,inactive,–,–,–,–,–,–,–
